Most compounds without a hit are left out; they make up all but 21% or so of the library.
Pf growth 96h: inhibits malaria parasite growth, 96 h | AID 504834 | P. falciparum luciferase reporter growth, 96 h | Potency, µM (series often up to 28.7 µM), usual class: inhibitors | 320,000 tested, 6.9% active
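Infected RBCs, 2% Hct / 0.05% parasitemia final; luciferase-reporter P. falciparum; cpd 96 h, 37 C, 5% CO2; luciferase detection reagent; luminescence.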
SARS PLP yeast: inhibitors of SARS-CoV papain-like protease in yeast. AID 485353. 330,000 tested, 0.19% active. Potency, µM (series often up to 32.9 µM), usual class: activators. S. cerevisiae expressing SARS-CoV PLpro, growth rescue; calls by dose curve; also: nearly all actives have a fitted effect of over 55% in size
Pf growth 48h: P. falciparum growth inhibition at 48 hours (one generation) | P. falciparum luciferase growth in erythrocytes, 48 h | 310,000 tested, 5.9% active | Potency, µM (doses to about 28.7 µM), hits mostly inhibitors
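Luciferase-expressing P. falciparum in infected erythrocytes (2% hematocrit, 0.1% parasitemia final) in RPMI 1640/0.5% Albumax were exposed to compound for 48 hours at 37 C, 5% CO2; growth read as luminescence.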
Shiga inhibitor: inhibitors of Shiga toxin in Vero cells. Vero cells, Shiga toxin protein synthesis inhibition reporter. inhibition, % at 38.7 µM. 290,000 tested, 9.2% active. AID 2315; in the data active = inhibition mostly above about 28%, no sharp cut-off; inactive = mostly below about 43%
NS1 inh: blocks influenza NS1 protein function; Potency, µM (titrated, usually from 46.1 µM); 270,000 tested, 0.4% active; calls by dose curve; also: actives are rising curves; nearly all actives have a fitted effect of over 50% in size
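Growth recovery, yeast-based: influenza A NS1 expressed in S. cerevisiae causes slow growth, and suppressors are detected by OD600. The parent strain without NS1 is used as positive control.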
Cycloheximide cs: counter-screen hit for Shiga toxin inhibitors, cycloheximide | cell reporter, cycloheximide protein synthesis inhibition counterscreen | max response, % | 300,000 tested, 12% active; in the data active = max response mostly above about 13%, no sharp cut-off; inactive = mostly below about 14%; also: read at 38.3 µM for the half of the compounds with a filed dose
Each line names hits and unclear results; the compound was inactive in the other large screens. Unless noted, calls follow the shape of the dose curve; as a rule, active = well fitted inhibition curve with a large enough effect; inconclusive = small, poorly fitted or top-dose-only effect, or another doubt; inactive = no such curve, though single readings can be large or run the other way.

C/C(=N\Nc1ncnc2sc(C)c(C)c12)c1ccccn1	Pf growth 96h 0.0465µM, Pf growth 48h 0.165µM, Shiga inhibitor 67.0, Cycloheximide cs 49.4
Cn1c(SCC(=O)Nc2ccccc2F)nnc1-c1ccc(S(=O)(=O)N2CCOCC2)cc1	Pf growth 96h inconclusive
Cc1ccc(-c2cn3c(n2)CCCC3)cc1	none
COc1cc(/C=C(\C#N)c2nc3c(s2)CCCC3)ccc1O	Shiga inhibitor 68.0, Cycloheximide cs 50.2 (no result: Pf growth 96h)
CS(=O)(=O)c1ccccc1C(=O)Nc1ccc(-c2nc3ccccc3[nH]2)cc1	Shiga inhibitor 42.2, Cycloheximide cs 19.2
CN(C)c1ccc(/C=N/NC(=O)c2cc(=O)[nH]c3ccccc23)cc1	none
Nc1c(-c2ccc(Cl)cc2)cnc2ncnn12	Pf growth 96h inconclusive, Pf growth 48h inconclusive
COc1ccccc1NS(=O)(=O)c1ccc(N2CCOCC2)c(N)c1	none (no result: Pf growth 96h, Pf growth 48h, Shiga inhibitor, NS1 inh, Cycloheximide cs)
O=C(Nc1cccnc1Cl)c1cc2c(s1)-c1ccccc1OC2	Pf growth 96h inconclusive, Shiga inhibitor 27
CCn1c(C)c(C)c2cc(C(=O)NCCc3ccco3)ccc21	Pf growth 48h inconclusive, Shiga inhibitor 35.8
Cc1ccc(NC(=O)CC2SC(=O)N(c3ccccc3)C2=O)cc1 (centres undefined)	Shiga inhibitor 51, Cycloheximide cs 27
CCCn1c(N)c(C(=O)COC(=O)CCNS(=O)(=O)c2ccccc2F)c(=O)[nH]c1=O	none (no result: Shiga inhibitor, NS1 inh, Cycloheximide cs)
CCCCn1c(O)c(/C=C/C=C/C=Nc2ccccc2)sc1=S	Pf growth 96h inconclusive, Pf growth 48h inconclusive (no result: NS1 inh)
COc1cc(-c2nc3c(c(C)nn3-c3ccccc3)c3cc(OC)c(OC)cc23)ccc1O	Pf growth 96h inconclusive, Pf growth 48h 2.9µM
Cc1ccc(S(=O)(=O)N2CCCC(C(=O)N(Cc3cccs3)C3CC3)C2)cc1 (centres undefined)	Pf growth 96h 13µM, Pf growth 48h 5.2µM
CC/C(=N\NC(=O)c1csc(C)c1C)c1cccs1	Shiga inhibitor 95, Cycloheximide cs 37
NC(=S)N/N=C/c1cccnc1	none (no result: SARS PLP yeast, Shiga inhibitor, NS1 inh, Cycloheximide cs)
CN(C)CCCNC(NC(=O)c1cccs1)C(Cl)(Cl)Cl (centres undefined)	Pf growth 96h inconclusive
Cc1nc2c(=O)n(-c3cccc(C(F)(F)F)c3)nc(C)c2s1	none
S=C(Nc1cc(Cl)cc(Cl)c1)NC1CCN(Cc2ccccc2)CC1	Pf growth 96h inconclusive, Pf growth 48h 5.9µM
NC(=O)C1(N2CCCCC2)CCN(C(=O)Nc2ccccc2C(F)(F)F)CC1	Pf growth 96h 1.65µM
Cc1nc(NC(=O)c2ccccc2)sc1-c1csc(NCCc2ccccc2)n1	Pf growth 96h 4.15µM (no result: Pf growth 48h)
O=C(COC(=O)/C=C/c1ccc(C(F)(F)F)cc1)NCCC1=CCCCC1	none
O=C(O)COc1ccc(/C=C/C(=O)c2ccc3ccccc3c2)cc1	Pf growth 96h inconclusive
CCOc1ccccc1CN1CCN(CC2=Cc3cc(OC)ccc3OC2)CC1CCO (centres undefined)	Pf growth 96h inconclusive, Pf growth 48h 9.3µM
Cc1nc2ccccc2n1CCOc1ccccc1	Cycloheximide cs 12
COc1cccc(NC(=O)c2cc3ccccc3o/c2=N\O)c1	Pf growth 96h inconclusive, Cycloheximide cs 19 (no result: Shiga inhibitor)
O=C(CCCN1C(=O)c2ccccc2C1=O)NCCN1C(=O)S/C(=C\c2cccs2)C1=O	Pf growth 96h inconclusive
O=C(CCCc1nc2ccccc2s1)Nc1ccc(N2CCOCC2)cc1	none (no result: NS1 inh)
O=C(COc1ccc(Cl)cc1)NCCCNC(=O)c1ccncc1	Pf growth 48h inconclusive
O=C(COc1ccc(S(=O)(=O)N2CCOCC2)cc1)NCCc1ccccc1	Pf growth 48h inconclusive (no result: Shiga inhibitor, NS1 inh, Cycloheximide cs)
CCN(C(=O)Cc1cccs1)c1nnc(-c2cccnc2)s1	Shiga inhibitor 48, Cycloheximide cs 28
Fc1ccc(CNC2CCN(Cc3ccccc3)CC2)cc1	Pf growth 96h 1.2µM, Pf growth 48h 9.3µM
COc1ccc(-c2csc(NC(=O)c3c(C)noc3C)n2)cc1F	Pf growth 96h inconclusive (no result: Shiga inhibitor, NS1 inh, Cycloheximide cs)
O=C(NCc1ccccn1)c1cccn1-c1ncc(C(F)(F)F)cc1Cl	Pf growth 48h inconclusive (no result: NS1 inh)
CCCCCCCCSc1nnc(CSc2nc3nc(C)cc(C)n3n2)o1	Pf growth 96h inconclusive, Pf growth 48h 11.7µM
CCC(C)NC(=O)CSc1ccc(S(=O)(=O)N2CCN(Cc3ccccc3)CC2)cn1 (centres undefined)	Pf growth 96h 9.3µM, Pf growth 48h inconclusive (no result: Shiga inhibitor, NS1 inh, Cycloheximide cs)
COc1cccc(-c2nn(C)c3sc(C(=O)NCc4ccco4)cc23)c1	Pf growth 48h 7.4µM
Cc1cccc(C)c1Oc1nc(-c2ccccc2)ncc1S(=O)(=O)c1ccccc1	Pf growth 96h inconclusive, Pf growth 48h 2.1µM
CCn1cc(CNC(=O)c2ccc3nc(Cc4ccc(OC)cc4)oc3c2)cn1	Pf growth 96h inconclusive, Cycloheximide cs 20
Cc1ccc(S[C@@H](CCN2CC[C@H](C(C)(C)C)CCC2=O)c2ccccc2)cc1	Pf growth 96h inconclusive, Pf growth 48h inconclusive
COc1ccc(-c2nnc(SCc3c(C)noc3C)o2)cc1	Shiga inhibitor 68, Cycloheximide cs 27 (no result: NS1 inh)
CN(C)c1ccc(NC(=O)c2ccc(N3CCOCC3)nc2)cc1	Pf growth 96h inconclusive, Pf growth 48h inconclusive, Shiga inhibitor 78.6, Cycloheximide cs 34.2
Cc1ccc(O)c(CNc2ccc(S(=O)(=O)Nc3nccs3)cc2)c1	none
O=C(COC(=O)CCc1ccc(S(=O)(=O)N2CCOCC2)cc1)Nc1ccccc1[N+](=O)[O-]	none (no result: Pf growth 96h, Pf growth 48h, Shiga inhibitor, NS1 inh, Cycloheximide cs)
CC(C)CCN1CCN(Cc2cccc3cccnc23)CC1CCO (centres undefined)	Pf growth 96h inconclusive
O=[N+]([O-])c1ccc(NC(=S)NCCc2ccc(F)cc2)cc1	Pf growth 96h 5.2µM, Pf growth 48h 10µM
CC(C)(C)C1CCC(=NOC(=O)c2ccc(F)cc2)CC1 (centres undefined)	Pf growth 96h 10.4µM, Pf growth 48h inconclusive (no result: NS1 inh)
COc1ccccc1N1C(=O)C2C3C=CC(C3)C2C1=O (centres undefined)	SARS PLP yeast inconclusive
Cc1ccc(SCC(=O)c2ccc[nH]2)cc1	Shiga inhibitor 79, Cycloheximide cs 35 (no result: NS1 inh)
C=CCOC(=O)C1=C(C)NC(SCC(N)=O)=C(C#N)C1c1ccc(C)cc1 (centres undefined)	Pf growth 96h inconclusive
O=C(Nc1c(Cl)cccc1Cl)c1cc(-c2ccco2)on1	none
COc1ccc(-c2ncncc2-c2ccccc2)c(O)c1	Pf growth 96h inconclusive, Pf growth 48h inconclusive
CCOC(=O)Cn1c(=O)c(F)cn(Cc2ccc(OC)c([N+](=O)[O-])c2)c1=O	Pf growth 96h 10µM
CC(=O)c1ccc(NC(=S)NC(C)c2ccc(Cl)cc2Cl)cc1 (centres undefined)	Pf growth 96h inconclusive, Pf growth 48h 2.33µM (no result: NS1 inh)
CCOc1cc(C2C(C(=O)N3CCCCC3)=C(C)NC3=C2C(=O)CCC3)cc(Br)c1O (centres undefined)	none
CC[C@@]12C(=O)N(c3cccc(Br)c3)C(=O)N1[C@H](c1ccc(Cl)cc1)[C@@H]1C(=O)N(C3CCCCC3)C(=O)[C@@H]12	Pf growth 96h 8.3µM, Pf growth 48h inconclusive
O=C(CSc1nc(C(F)(F)F)cc(=O)[nH]1)Nc1nccs1	none (no result: Shiga inhibitor, NS1 inh, Cycloheximide cs)
